Data on 38 compounds can be found in PubChem BioAssay (EPA / NIEHS).

Each structure is given as a SMILES string. Results filed as inconclusive are left out. The source made the active and inactive calls. Rule for the calls: active = hit-call score of the fitted dose curve at least 0.9, where 1 is the maximum; inconclusive = response in the unintended direction; inactive = score below 0.9.

Read-out in the assay: xenobiotic metabolism (CYP1A1), CYP1A1 (gene 1543)
Put plainly: CLD_CYP1A1_48hr: CellzDirect (CLD) Gene Expression Assay for xenobiotic metabolism (CYP1A1) at 48 hours (AID 2283705). On the procedure:
CLD_48hr is a cell-based, multiplexed-readout assay that uses hepatocyte, a human liver primary cell, with measurements taken at 48 hours after chemical dosing in a 96-well plate.CLD_CYP1A1_48hr is one of 16 assay component(s) measured or calculated from the CLD_48hr assay. It is designed to make measurements of mRNA induction, a form of inducible reporter, as detected with chemiluminescence signals by Quantitative Nuclease Protection Assay (qNPA) technology.Data from the assay component CLD_CYP1A1_48hr was analyzed at the endpoint, CLD_CYP1A1_48hr, in the positive analysis fitting direction relative to DMSO as the negative control and baseline of activity. Using a type of inducible reporter, gain-of-signal activity can be used to understand changes in the reporter gene as they relate to the gene CYP1A1. Furthermore, this assay endpoint can be referred to as a primary readout. To generalize the intended target to other relatable targets, this assay endpoint is annotated to the cyp intended target family, where subfamily is xenobiotic metabolism.
Human hepatocyte cultures were treated daily for two consecutive days with fresh dosing solutions containing appropriate concentrations of the 320 ToxCast chemicals (chemical identities were blinded to CellzDirect and other ToxCast collaborators), vehicle control (0.2% DMSO), and positive control inducers as summarized in Table 1. Due to the large number of treatment groups and chemicals examined, the ToxCast chemicals were divided into two groups (spanning two independent cultures of hepatocytes from separate donor preparations (Hu778: ToxCast plates 1 and 2; Hu776: ToxCast plates 3 and 4). Each preparation of human hepatocyte cultures was treated with respective vehicle control, medium only control, set of six positive controls/reference chemicals for the five hepatic receptor pathways, and a subset of eight of the ToxCast chemicals (indoxacarb, pyrithiobac-sodium, norflurazon, cyhalofop-butyl, methomyl, thiram, acetochlor, and propiconazole). These replicate data, coupled with internal replicates designed within the blinded ToxCast chemical library, provided additional data to evaluate interindividual differences between hepatocyte preparations and their potential impact on chemical profiles.Cell morphology and integrity were evaluated using phase-contrast microscopy as an indicator of hepatocyte cell health (Tyson & Green, 1987). Cultures for each treatment group (i.e., media, vehicle [0.2% DMSO], positive control inducers [multiple concentrations], and the ToxCast chemicals [multiple concentrations]) were observed and cell morphology was assessed relative to vehicle control cultures at each harvest time point (0, 6, 24, or 48 h). […] Images were evaluated at the conclusion of the study to assess changes in cell integrity and account for the effects of chemical exposure on uncharacteristic changes in concentration-dependent gene expression profiles. The results from these determinations of apparent cytotoxicity were annotated (yes/no) alongside the corresponding qNPA data for reference.At the conclusion of each treatment period, hepatocyte cultures (96-well) were washed with 1 volume of HBSS, lysed by addition of 25 ul ArrayPlate lysis buffer (HTG, Tucson, AZ), and 70 ul/well of Denaturation Oil, denatured by incubation at 95C for 10 min, and frozen at approximately -70C until analysis by nuclease protection assay (qNPA) (Roberts et al., 2007). For qNPA analysis, cell lysates were thawed at 50C for approximately 30 min, qNPA probes were added, and samples were incubated at 95C for 10 min to begin the detection process by denaturing the target RNA, dissociating the duplexes and secondary structure hybridization. At the conclusion of the hybridization period, S1 nuclease reagent was added to each sample to digest all nonprotected nucleotides at 50C for 60-90 min. […]
By AC50 is commonly meant the concentration at which the activity in the assay is half-maximal. For `CCCN(CCC)c1c([N+](=O)[O-])cc(C(F)(F)F)c(N)c1[N+](=O)[O-]`, the AC50 was 5.19 µM (active).

For the compound `CCC(C)OC(=O)N1CCCCC1CCO` (stereo not drawn), the outcome was inactive.

As for `CCOC(=O)[C@H](C)Oc1ccc(Oc2nc3ccc(Cl)cc3o2)cc1`, the call was inactive.

Consider `C=CCOC(Cn1ccnc1)c1ccc(Cl)cc1Cl` (stereo not drawn), for which the AC50 is 3.84 µM (active).

As to `N#CSCSc1nc2ccccc2s1`, the AC50 was 7.52 µM (active).

As for `CCCCC(CC)COC(=O)c1ccccc1C(=O)O` (stereo not drawn), the call was inactive.

For `COC(=O)c1ccccc1C(=O)O`, the call was inactive.

`CCCCOC(=O)[C@@H](C)Oc1ccc(Oc2ccc(C(F)(F)F)cn2)cc1`: the outcome was inactive.

Turning to `CN(C)C(=O)Nc1ccc(Cl)c(Cl)c1`, the AC50 was 12.4 µM (active).

For the compound `OB(O)O`, the compound was called inactive.

As for `CC(C)(C)[C@@H](O)[C@@H](Cc1ccc(Cl)cc1)n1cncn1`, the AC50 is 3.97 µM (active).

Turning to `CCCCC(CC)CN1C(=O)C2C3C=CC(C3)C2C1=O` (stereo not drawn), the AC50 was 33.7 µM (active).

Consider `CCCCCOC(=O)COc1cc(N2C(=O)C3=C(CCCC3)C2=O)c(F)cc1Cl`, for which the outcome was inactive.

As for `c1ccc2[nH]c(-c3cscn3)nc2c1`, the AC50 is 0.781 µM (active).

Take `CCOC(=O)NCCOc1ccc(Oc2ccccc2)cc1`: the compound was called inactive.

Take `CCC(O)=C1C(=O)CC(C(=O)O)CC1=O` (stereo not drawn): the call was inactive.

On to `CC1(C)C(C=C(Cl)Cl)C1C(=O)OCc1cccc(Oc2ccccc2)c1` (stereo not drawn), for which the compound was called inactive.

Regarding `CCNc1nc(N)nc(Cl)n1`, the call was inactive.

For the compound `S=C(S)NCCNC(=S)S.[Mn+2].[S-]C([S-])=NCCN=C([S-])[S-].[Zn+2]`, the AC50 is 0.252 µM (active).

Turning to `c1ccc(Nc2ccccc2)cc1`, the compound was classed as inactive.

Take `COC(=O)c1c(Cl)nn(C)c1S(=O)(=O)NC(=O)Nc1nc(OC)cc(OC)n1`: the compound was called inactive.

As to `CC(C)(c1ccc(O)cc1)c1ccc(O)cc1`, the compound was classed as inactive.

For the compound `CCOC(=O)C(C)Oc1ccc(Oc2nc3ccc(Cl)cc3o2)cc1` (stereo not drawn), the outcome was inactive.

As to `O=C(O)C1(C(=O)Nc2ccc(Cl)cc2Cl)CC1`, the compound was called inactive.

As to `COC(=O)c1ccc(I)cc1S(=O)(=O)NC(=O)Nc1nc(C)nc(OC)n1`, the AC50 is 20 µM (active).

Turning to `COCCO`, the compound was classed as inactive.

For the compound `CCCCOCCOCCOCc1cc2c(cc1CCC)OCO2`, the AC50 was 12 µM (active).

Take `CCOC(=O)COc1cc(-n2ncc(C(F)(F)F)c(C)c2=O)c(F)cc1Cl`: the compound was classed as inactive.

As for `COC(=O)c1ccccc1S(=O)(=O)NC(=O)Nc1nc(OC(F)F)cc(OC(F)F)n1`, the call was inactive.

In the case of `O=C(Nc1ccc([N+](=O)[O-])cc1Cl)c1cc(Cl)ccc1O`, the AC50 was 3.55 µM (active).

`COC(=O)CSc1cc(N=c2sc(=O)n3n2CCCC3)c(F)cc1Cl`: the compound was called inactive.

As to `S=C([S-])NCCNC(=S)[S-].[Mn+2]`, the AC50 is 3.58 µM (active).

With `CCCOC(=O)NCCCN(C)C`, the call was inactive.

In the case of `Cc1nn(C)c(Oc2ccccc2)c1C=NOCc1ccc(C(=O)OC(C)(C)C)cc1`, the call was inactive.

As for `COC(=O)c1ccc(CNS(C)(=O)=O)cc1S(=O)(=O)NC(=O)Nc1nc(OC)cc(OC)n1`, the compound was classed as inactive.

`COC(=O)c1cccc(C)c1S(=O)(=O)NC(=O)Nc1nc(OCC(F)(F)F)nc(N(C)C)n1`: the AC50 is 8.53 µM (active).

As to `CCN(Cc1c(F)cccc1Cl)c1c([N+](=O)[O-])cc(C(F)(F)F)cc1[N+](=O)[O-]`, the AC50 was 1.22 µM (active).

With `CSC(=O)c1cccc2nnsc12`, the compound was classed as inactive.
